From PubChem
G9a block: qHTS Assay for Inhibitors of Histone Lysine Methyltransferase G9a. AID 504332, 2011. hit rate 8.8% among 350,000. Potency, µM (series often up to 102 µM), inactives show top-dose activity, negative = inhibition, most hits filed as inhibitors. G9a H3K9 monomethylation, AlphaScreen, 2 h; note: % is set by controls: 0 for no effect and ±100 for the full control effect; nearly all actives have a fitted effect of over 75% in size
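Compounds were preincubated with 20 nM G9a for 15 min, after which biotinylated H3K9 peptide (500 nM) and SAM (20 uM) started a 2 h room-temperature reaction. Monomethylated product was quantified by antibody-based AlphaScreen chemiluminescence.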
PLK1 PBD inh: qHTS for Inhibitors of PLK1-PDB (polo-like kinase 1 - polo-box domain): Primary Screen; hit rate 2.8% among 360,000; Serine/threonine-protein kinase PLK1 (Homo sapiens), P53350; Potency, µM, inactives show max response, negative = inhibition, most hits filed as inhibitors; AID 720504, 2013; Plk1 PBD binding of FITC phosphopeptide, fluorescence polarization; note: series mostly up to about 57 µM; % is set by controls: 0 for no effect and ±100 for the full control effect; nearly all actives have a fitted effect of over 65% in size
JMJD2A Tudor: qHTS Assay for Inhibitors of JMJD2A-Tudor Domain. Potency, µM (series often up to 114 µM), for inactives: top-dose activity change, negative = inhibition, actives largely listed as inhibitors. AlphaScreen JMJD2A-Tudor / H3K4me3 peptide binding. AID 504339, 2011. hit rate 4.4% among 390,000. Lysine-specific demethylase 4A (Homo sapiens), O75164; note: % is set by controls: 0 for no effect and ±100 for the full control effect; nearly all actives have a fitted effect of over 50% in size
Target sequence (O75164 whole entry, looked up, the tested form may be a part): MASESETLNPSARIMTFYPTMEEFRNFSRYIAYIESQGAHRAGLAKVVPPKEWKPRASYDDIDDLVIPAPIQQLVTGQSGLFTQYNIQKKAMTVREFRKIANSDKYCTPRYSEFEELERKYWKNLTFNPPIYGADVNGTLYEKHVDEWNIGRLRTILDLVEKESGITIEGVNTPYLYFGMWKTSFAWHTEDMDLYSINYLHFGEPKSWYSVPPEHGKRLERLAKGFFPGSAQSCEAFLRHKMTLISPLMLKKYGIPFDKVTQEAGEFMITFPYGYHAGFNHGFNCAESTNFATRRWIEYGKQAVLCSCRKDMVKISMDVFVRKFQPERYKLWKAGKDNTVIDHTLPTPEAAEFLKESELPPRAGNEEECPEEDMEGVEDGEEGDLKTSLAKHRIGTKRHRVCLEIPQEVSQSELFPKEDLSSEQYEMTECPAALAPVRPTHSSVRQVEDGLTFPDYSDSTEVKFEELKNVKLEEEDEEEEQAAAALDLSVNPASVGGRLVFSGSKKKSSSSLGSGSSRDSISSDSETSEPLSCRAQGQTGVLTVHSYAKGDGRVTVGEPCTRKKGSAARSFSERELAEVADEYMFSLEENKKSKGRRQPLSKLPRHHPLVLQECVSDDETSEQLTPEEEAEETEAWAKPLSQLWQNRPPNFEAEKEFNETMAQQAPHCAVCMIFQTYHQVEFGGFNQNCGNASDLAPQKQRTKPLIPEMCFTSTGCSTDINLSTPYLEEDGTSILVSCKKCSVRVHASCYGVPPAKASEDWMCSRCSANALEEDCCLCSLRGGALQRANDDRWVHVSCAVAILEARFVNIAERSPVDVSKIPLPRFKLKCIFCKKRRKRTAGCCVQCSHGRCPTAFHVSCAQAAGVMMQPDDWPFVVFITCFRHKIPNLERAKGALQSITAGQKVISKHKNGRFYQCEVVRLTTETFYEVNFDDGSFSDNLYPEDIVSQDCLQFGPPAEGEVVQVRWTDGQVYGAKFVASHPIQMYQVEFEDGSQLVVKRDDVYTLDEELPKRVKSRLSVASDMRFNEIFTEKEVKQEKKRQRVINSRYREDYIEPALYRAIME
HP1b chromo inh: HTS for Inhibitors of HP1-beta Chromodomain Interactions with Methylated Histone Tails. AlphaScreen HP1-beta / biotin-H3K9me3 peptide binding. AID 540317, 2011. Potency, µM (highest dose often 114 µM), for the others: at the top dose activity change, negative = inhibition, hits mostly inhibitors. Chromobox protein homolog 1 (Homo sapiens), P83916. hit rate 0.56% among 390,000; note: nearly all actives have a fitted effect of over 70% in size
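Compound inhibition of the preformed complex between 50 nM HP1-beta and 50 nM biotinylated H3K9me3 peptide was read by AlphaScreen. Buffer was PBS pH 7.4 with 0.01% Tween-20. Incubations ran 30 min at room temperature, with 10 ug/mL donor/acceptor beads.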
12-LOX inh: Primary qHTS assay for inhibitors of human arachidonate 12S-lipoxygenase (ALOX12): Round 2; Polyunsaturated fatty acid lipoxygenase ALOX12 (Homo sapiens), P18054; purified 12hLO, xylenol orange hydroperoxide absorbance; Potency, µM (series often up to 108 µM), inactives show top-dose activity change, negative = inhibition, usual class: inhibitors; hit rate 1.1% among 580,000; note: % is set by controls: 0 for no effect and ±100 for the full control effect
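Hydroperoxide product was detected by ferrous iron/xylenol orange as the 573 to 405 nm absorbance ratio. Arachidonic acid at 40 uM (final) was turned over for 30 min at room temperature by 150 nM human 12hLO, pH 7.0 Hepes buffer, after 15 min compound preincubation.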
BAZ2B block: qHTS Assay for Inhibitors of BAZ2B; Bromodomain adjacent to zinc finger domain protein 2B (Homo sapiens), Q9UIF8; AlphaScreen BAZ2B-H3K14Ac peptide displacement; Potency, µM (titrated, usually from 114 µM), without a hit: top-dose activity change, negative = inhibition, hits mostly inhibitors; hit rate 4.4% among 360,000; AID 504333, 2011; note: % is set by controls: 0 for no effect and ±100 for the full control effect; nearly all actives have a fitted effect of over 60% in size
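Protein-peptide AlphaScreen: BAZ2B 50 nM, b-H3K14Ac 50 nM, 1x PBS pH 7.4 + 0.01% Tween-20. Preincubation 30 min RT; cpd 30 min RT (top 110 uM); beads 20 min RT, light-protected.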
An asterisk follows results filed as active; ? = inconclusive; . = no result shown; ! = not active in a repeat; [ ] = dose if it differs, or a comment. Sampled rows, rich in hits. Any-hit rate of the full collection: about 9%. Calls come from the whole dose curve; as a rule, active = well fitted curve in the direction sought with a large enough effect; inconclusive = small, poorly fitted or top-dose-only effect, or another doubt; inactive = no such curve, though single readings can be large; an effect the other way counts as inactive or inconclusive. Potency is the fitted concentration of half-maximal effect.

SMILES	G9a block	PLK1 PBD inh	JMJD2A Tudor	HP1b chromo inh	12-LOX inh	BAZ2B block
COC(C(=O)Nc1ccnn1C1CCN(Cc2ccc(CO)o2)CC1)c1ccccc1 (configuration not stated)	.	-13%	-17%	-1%	-12%	-2%
CCOC(=O)C(=NCCCN(C)C)NNc1cc(C(F)(F)F)ccc1Cl	40µM*	-14%	45µM*	?	?	-34%
CCN1CCN(c2ccc(S(=O)(=O)N3CCCCC3)cc2NC(=O)Cc2ccccc2)CC1	6.3µM*	-5%	?	-8%	16µM*!	-8%
Cc1cccc(C(=O)NC(=S)Nc2ccc(S(=O)(=O)N3CCCCC3)cc2)c1	-7%[12.7 µM]	?	-2%[11.4 µM]	38%	11µM*	-25%
CCOC(=O)c1sc(NC(C)=O)nc1C	?	27µM*	-13%	?	-13%[57.4 µM]	1%
Cc1cc(N2C(=O)C(O)=C(C(=O)c3ccco3)C2c2ccc(Cl)cc2)no1 (configuration not stated)	?	-6%	4%	28%	?	-23%
Brc1ccc2ncnc(Nc3ccc(N4CCOCC4)cc3)c2c1	-44%[12.7 µM]	-4%	?	-31%	-16%	45µM*
COc1ccc([C@H]2Sc3ccccc3N(CCN(C)C)C(=O)[C@H]2OC(C)=O)cc1	20%[21.5 µM]	.	.	.	.	.
COc1ccc(N2C(=O)CC(Cc3ccc(Br)cc3)C2=O)cc1 (configuration not stated)	.	-2%	5%	33%	1%	7%
COC(=O)CCC(=O)N1CCOC(CCCC(C)C)C1 (configuration not stated)	.	.	.	.	14%	.
CC1(c2ccccc2)CC(C)(C)N2C(=O)C3(C(C#N)=C(N)Oc4cc(O)ccc43)c3cccc1c32 (configuration not stated)	-15%[59 µM]	-1%	?	?	5%	-38%
COc1ccc2[nH]c(=O)c(CN(C(=O)c3cccc(Cl)c3)c3ccccc3OC)cc2c1	14µM*	.	-12%	15%	?	-10%
Cc1ccccc1/C=N/N1C(=O)CSC1=S	?	?	?	-5%	-13%	-27%
COc1ccc(CNC(=O)COC(=O)CCCOc2ccc(Cl)cc2Cl)cc1	0%	-5%	19%	42%	1%	-2%
CN(C)S(=O)(=O)c1cccc(C(=O)Nc2n[nH]c(C(F)(F)F)n2)c1	11%	-5%	7.1µM*	9%[57 µM]	4%	-17%
CCN(CC)S(=O)(=O)c1ccc(NCC2COc3ccccc3O2)c([N+](=O)[O-])c1 (configuration not stated)	?	7%	?	?	1%	?
Cc1nc(NC(=O)c2ccccc2)sc1-c1csc(Nc2cccc(Cl)c2)n1	50µM*	.	.	.	.	?
CCOc1ccc(-c2[nH]ncc2-c2ccc(Cl)cc2)c(O)c1	-4%	2%	-31%	37%	?	-38%
Cc1cccc(-c2nc3ccccc3c(=O)[nH]2)c1	24%	-2%	10%	25%	0%	-6%
O=C(O)CSC1=NC(=Nc2ccc(Cl)cc2)C2(CCCCC2)N1c1cccc(C(=O)O)c1	4.5µM*	1%	22µM*	?	?	?
COC(=O)C1=C(C)NC(=O)NC1c1c(O)ccc2ccccc12 (configuration not stated)	?	-6%	-18%	36%	?	-1%
